In PubChem BioAssay (EPA / NIEHS):
Records with an inconclusive call do not appear. Active and inactive are the calls of the source. The calls were made as follows: active = hit-call score of the fitted dose curve at least 0.9, where 1 is the maximum; inconclusive = response in the unintended direction; inactive = score below 0.9.

The compounds below were run against Steroid hormone receptor ERR1 (Homo sapiens) (UniProt P11474) (assay: ATG_ERRa_TRANS: Attagene TRANS-FACTORIAL HepG2 Assay for human Estrogen-Related Receptor alpha (ERRa) (AID 2282971)). Conditions: HepG2 Attagene TRANS reporter, ERRa transactivation.
Chain of Steroid hormone receptor ERR1 (Homo sapiens) (P11474 whole entry, looked up, the tested form may be a part): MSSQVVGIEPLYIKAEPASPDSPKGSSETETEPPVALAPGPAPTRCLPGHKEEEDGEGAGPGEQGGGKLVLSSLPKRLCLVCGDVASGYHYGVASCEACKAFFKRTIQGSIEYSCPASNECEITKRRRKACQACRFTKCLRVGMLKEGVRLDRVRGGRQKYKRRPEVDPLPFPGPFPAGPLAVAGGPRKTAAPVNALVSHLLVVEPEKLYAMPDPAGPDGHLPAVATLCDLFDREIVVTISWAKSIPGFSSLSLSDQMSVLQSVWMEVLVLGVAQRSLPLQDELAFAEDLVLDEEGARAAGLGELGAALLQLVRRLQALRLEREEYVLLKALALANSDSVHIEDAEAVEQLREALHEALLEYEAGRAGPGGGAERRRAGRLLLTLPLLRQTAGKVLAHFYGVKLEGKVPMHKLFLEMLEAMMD
Procedure, shortened: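 Signal gain relative to DMSO for an ERRa-Gal4 chimeric receptor, read as reporter mRNA by RT-PCR/capillary electrophoresis. Human HepG2 liver cells, transient multiplex reporter transfection, 24 h chemical exposure.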

outcome, inactive:
O=C1C=CC(=O)N1c1cccc(N2C(=O)C=CC2=O)c1
O=C(F)C(F)(F)C(F)(F)C(F)(F)C(F)F
Brc1cc(Br)c(Oc2c(Br)cc(Br)c(Br)c2Br)cc1Br
CC1CCC(C(=O)O)CC1 (configuration not stated)
O=P(O)(O)CCC(F)(F)C(F)(F)C(F)(F)C(F)(F)C(F)(F)C(F)(F)F
Clc1ccc2c(Cl)ccnc2c1
CCCCCCOC(=O)c1ccc(O)cc1
CC(=O)Nc1ccc(S(N)(=O)=O)cc1
c1cc[nH]c1
O=C(O)CCC(F)(F)C(F)(F)C(F)(F)C(F)(F)C(F)(F)F
O=CC(F)(F)C(F)(F)C(F)(F)C(F)F
FC1(F)C=CC(F)(F)C1(F)F
